From PubChem BioAssay
Rows were chosen to be rich in hits. Some 3.8% of all compounds tested hit in one or more screens of this group.
CR mimetic SO – reduction of superoxide in aged yeast, primary screen, HTS. S. cerevisiae aged cells, superoxide DHE fluorescence; active compounds read low. superoxide response (% of plate mean), % at 10 µM. actives 0.18% (n = 330,000). AID 2690, 2010;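 active = superoxide response under a set limit, about three screen SD below normal, cut at about 65% in these data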;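 also: yeast aged for seven days with compound at 30 °C before DHE staining; 100% = average MFI of all compound-treated wells on the plate with controls excluded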
FAS-TE inh – FAS thioesterase domain inhibitors, primary screen, biochemical, fluorescence intensity, uHTS | recombinant FAS-TE, OMFH fluorogenic substrate, fluorescence endpoint | Fatty acid synthase (Homo sapiens), P49327 | actives 0.67% (n = 360,000) | AID 602261, 2012 | inhibition, % at 15 µM;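 active = compounds whose normalised, plate-corrected inhibition of enzyme fluorescence in the single-dose primary screen is 50% or more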;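 also: 0% = DMSO with enzyme and 100% = substrate without enzyme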
aDG glyco up – activators of alpha-DG glycosylation, primary screen, uHTS, Pro5-aDG cells, AlphaScreen. alpha-DG glycosylation AlphaScreen (IIH6); 0% Pro5, 100% B10-LARGE cell signal. activation, % at 10 µM. actives 0.22% (n = 360,000). AID 624168, 2012;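 active = activation of at least 8% versus controls, or a plate z-score of at least 8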;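 also: Pro5 are CHO cells carrying HIG-tagged alpha-DG that lacks glycosylation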
Cardio protect – cardioprotection against H2O2-induced cell death, primary screen, uHTS, H9c2 cells, ATPLite luminescence | H9c2 cardiomyocytes, H2O2 injury protection, 2 h | protection from H2O2 cell death, % at 20 µM | actives 0.63% (n = 360,000);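 active = compounds giving at least 50% protection of heart cells from peroxide-induced death in the single-dose screen, raw or plate-pattern-corrected value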;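 also: 0% = DMSO wells with peroxide and 100% = DMSO wells without peroxide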
MPTP inh – mitochondrial permeability transition pore inhibitors, primary screen, biochemical, isolated mouse mitochondria, absorbance | Ca2+ swelling absorbance, 30 min | inhibition, % at 10 µM | actives 1.4% (n = 360,000);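 active = inhibition of 50% or more, scaled per plate between neutral and stimulator controls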;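 also: 0% = DMSO wells given calcium and 100% = 1 mM EGTA wells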
SUMO Mot1 rescue – yeast Mot1-301 growth rescue at high temperature, primary screen, SUMOylation pathway inhibitor project, S. cerevisiae, ATP luminescence, 38.5C; growth rescue, % at 18.8 µM; S. cerevisiae Mot1-301 growth rescue; percent above DMSO median, 100 means doubled; actives 1% (n = 320,000); AID 2716, 2010;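 active = every valid replicate shows activation above 250% relative to neutral control wells; inactive = the rest, any valid replicate at or below 250%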;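 also: OY570 slx delta 5 strain wells were the positive control but not used for scaling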
FAS-TE conf – FAS thioesterase domain inhibitors, confirmation, biochemical, fluorescence intensity, single concentration | shares compounds with FAS-TE inh | recombinant FAS-TE, OMFH fluorogenic substrate | inhibition, % at 15 µM | actives 45% (n = 2,300) | AID 624325, 2012;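 active = compounds inhibiting the enzyme by at least 50% at 15 µM in any one of the replicates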;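 also: 0% = enzyme with DMSO only and 100% = wells lacking enzyme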
Starred values were filed as active, the others as inactive; nt = not tested or not shown.

SMILES	CR mimetic SO	FAS-TE inh	aDG glyco up	Cardio protect	MPTP inh	SUMO Mot1 rescue	FAS-TE conf
Cc1ccc(S(=O)(=O)N2C[C@H]3[C@H]4C(=O)N(C5CCCCC5)C(=O)[C@H]4CC(=O)[C@H]3[C@@H]2c2ccccc2Cl)cc1	nt	62*	0	9	0	nt	-1
CCc1nc2c(OCc3ccc(C(F)(F)F)cc3)cccn2c1N(C=O)Cc1ccc(OC)cc1	nt	57*	1	-7	0	nt	52*
O=C(NCC1CCCO1)c1cc([N+](=O)[O-])ccc1N1CCC(Cc2ccccc2)CC1 (stereo not given)	105	31	0	-2	0	10	nt
Cc1ccc(F)cc1NCC(=O)Nc1ccc(Cl)cc1F	91	-1	0	-1	3	4	nt
O=C1C(Cc2ccccc2)Nc2ncnc(N3CCN(c4ccccc4)CC3)c2N1Cc1ccc(Cl)cc1 (stereo not given)	97	84*	0	-7	1	-1	-5
OCCNc1ncnc2ccc(Br)cc12	93	-4	0	10	-3	-18	nt
O=[N+]([O-])c1ccc(SNc2ccccc2)c([N+](=O)[O-])c1	nt	57*	0	-13	36	nt	45*
Cc1ccc(NC(=O)C2=C(c3ccccc3)S(=O)(=O)CCS2(=O)=O)cc1	84	75*	-1	-37	-1	168	83*
CCOC(=O)CNC(=O)CSc1nc(C(C)C)nc2c1cnn2-c1ccccc1	nt	1	0	1	1	nt	nt
O=C(CNc1ccccc1)N/N=C/c1cc([N+](=O)[O-])ccc1N1CCCC1	103	52*	1	18	1	-10	29
CCOC1=C2[C@H](c3ccccc3)N(S(=O)(=O)c3ccc(C)cc3)C(C(C)(C)C)[C@H]2n2c(=O)n(-c3ccccc3)c(=O)n2C1 (stereo not given in full)	nt	89*	0	0	3	nt	28
CCOC1=C2[C@H](c3ccccc3)N(S(=O)(=O)c3ccc(C)cc3)[C@H](C(C)C)[C@H]2n2c(=O)n(-c3ccccc3)c(=O)n2C1	nt	60*	0	3	0	nt	18
O=S(=O)(Nc1nc2ccccc2nc1NCc1ccco1)c1ccc(Cl)cc1	105	7	0	-23	-8	nt	nt
Cc1cc(N2CCN(C(c3ccccc3)c3ccc(Cl)cc3)CC2)n2ncnc2n1 (stereo not given)	97	58*	0	-3	-4	-12	21
Cc1onc(-c2ccccc2)c1C(=O)NNC(=O)c1ccccc1	101	-7	0	1	2	nt	nt
Cc1ccc(S(=O)(=O)Nc2ccc3[nH]c(=O)[nH]c3c2)c(C)c1	93	-4	0	-9	0	-6	nt
COc1ccc(NC(=O)CN(C)C(=O)CN2C(=O)c3ccc([N+](=O)[O-])cc3C2=O)cc1	97	6	0	-1	0	2	nt
Cc1ccccc1C(=O)NC(NC(=S)Nc1ccc(S(N)(=O)=O)cc1)C(Cl)(Cl)Cl (stereo not given)	94	10	0	6	-1	-4	nt
O=C(COC(=O)c1cc([N+](=O)[O-])ccc1N1CCOCC1)Nc1c(Cl)cccc1Cl	99	67*	0	6	-1	-1	75*
Cc1ccc(S(=O)(=O)N2CCN(C(=O)CSc3n[nH]c(N)n3)CC2)c(C)c1	77	-12	0	0	-1	0	nt
CC1CCCN(C(=O)COC(=O)c2cc([N+](=O)[O-])ccc2N2CCOCC2)C1 (stereo not given)	102	81*	0	1	-2	-1	84*
N=c1c(S(=O)(=O)c2ccc(Cl)cc2)cc2c(=O)n3ccccc3nc2n1C1CCCC1	93	65*	0	-6	2	-6	3
Cc1cccc(-c2nc3c(c(=O)c4ccccc4n3C)c(=O)n2-c2ccccc2)c1	99	2	0	8	4	-12	nt
CCOc1ccccc1N(CC(=O)NC1CCCCC1)C(=O)c1nsc(Cl)c1Cl	83	50*	1	-6	6	-8	18
COc1ccccc1CNC(=O)COC(=O)c1ccc(C(=O)c2ccccc2)cc1	91	10	0	0	-1	1	nt
SMILES	CR mimetic SO	FAS-TE inh	aDG glyco up	Cardio protect	MPTP inh	SUMO Mot1 rescue	FAS-TE conf
C[C@H](CO)N1C[C@H](C)[C@@H](CN(C)Cc2ccc(F)cc2)Oc2ncc(Br)cc2C1=O	nt	-7	0	11	4	nt	nt
Cc1ccc(S(=O)(=O)c2nnn3c2nc(N2CCOCC2)c2ccccc23)cc1C	103	41	0	12	-1	-18	nt
O=C(NNc1nc(-c2ccccc2)c2cc(Br)ccc2n1)c1ccc(S(=O)(=O)N2CCOCC2)cc1	120	80*	0	-4	0	87	20
COc1ccc([N+](=O)[O-])cc1/C=N/NC(=O)/C(=C\c1cccs1)NC(=O)c1ccccc1	94	79*	0	11	0	52	66*
O=C(Cn1cnc2cc([N+](=O)[O-])ccc2c1=O)N(Cc1ccccc1)C1CCS(=O)(=O)C1 (stereo not given)	101	57*	0	4	-3	nt	45
N#C/C(=C\c1ccc(OCc2ccc(Cl)cc2)cc1)C(=O)Nc1cccc(C(=O)O)c1	106	53*	0	-13	2	3	4
Cc1cccc(C(=O)C2CCN(S(=O)(=O)c3cccc(C(=O)O)c3)CC2)c1	nt	-5	1	-2	-4	nt	nt
Cc1cc(F)ccc1NC(=O)c1cc(S(=O)(=O)N2CCCC2)cn1C	88	-3	0	1	-1	-2	nt
Cn1c(O)c(N=NC(=O)c2ccco2)c2ccccc21	107	-10	0	-7	9	-1	nt
COC(=O)[C@@H](c1ccccc1)N(C)S(=O)(=O)c1cccc(S(=O)(=O)N(C)[C@@H](C(=O)OC)c2ccccc2)c1	93	53*	0	0	2	-8	32
O=S(=O)(c1ccc(Cl)cc1)N1CCN=C1SCc1cccc(Cl)c1	99	51*	0	-11	6	5	14
